Our source for the inhibition values is ChEMBL document CHEMBL1961873, “Compounds: GSK PKIS; Assays: Nanosyn kinase panel” (2012).

The target in the first test is T1, Tyrosine-protein kinase Mer (Homo sapiens) (UniProt Q12866).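 Further: values are mean inhibition of human MER kinase, from the GSK PKIS profiling panel.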
T1 sequence (whole entry): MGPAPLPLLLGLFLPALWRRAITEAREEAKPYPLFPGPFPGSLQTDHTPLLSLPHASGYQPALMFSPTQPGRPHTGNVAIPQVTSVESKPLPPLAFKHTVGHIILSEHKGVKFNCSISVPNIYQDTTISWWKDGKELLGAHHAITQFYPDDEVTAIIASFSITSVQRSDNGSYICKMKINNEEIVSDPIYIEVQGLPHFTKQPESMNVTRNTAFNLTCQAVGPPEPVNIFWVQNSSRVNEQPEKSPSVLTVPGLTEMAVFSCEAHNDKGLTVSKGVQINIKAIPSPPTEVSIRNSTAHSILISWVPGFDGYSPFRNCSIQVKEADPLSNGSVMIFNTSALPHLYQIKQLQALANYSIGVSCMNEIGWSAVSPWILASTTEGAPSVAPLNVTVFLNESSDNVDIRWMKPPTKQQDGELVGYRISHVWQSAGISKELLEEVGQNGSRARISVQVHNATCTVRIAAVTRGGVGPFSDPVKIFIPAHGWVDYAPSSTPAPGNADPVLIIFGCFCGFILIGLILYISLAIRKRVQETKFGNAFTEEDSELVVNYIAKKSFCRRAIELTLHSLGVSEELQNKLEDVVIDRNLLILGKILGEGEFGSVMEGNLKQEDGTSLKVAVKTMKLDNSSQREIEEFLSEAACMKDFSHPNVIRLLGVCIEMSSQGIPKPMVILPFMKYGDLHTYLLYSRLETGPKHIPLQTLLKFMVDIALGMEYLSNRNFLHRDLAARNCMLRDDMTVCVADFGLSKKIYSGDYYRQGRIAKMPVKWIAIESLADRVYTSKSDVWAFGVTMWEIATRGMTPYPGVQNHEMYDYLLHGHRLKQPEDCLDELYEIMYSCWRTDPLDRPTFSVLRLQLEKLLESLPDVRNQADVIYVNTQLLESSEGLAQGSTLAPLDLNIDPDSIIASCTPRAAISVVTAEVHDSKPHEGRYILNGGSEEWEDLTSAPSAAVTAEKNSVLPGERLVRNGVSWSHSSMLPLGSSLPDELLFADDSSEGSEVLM
The following applies: at 1 µM.
On to `CCn1cc(-c2ccnc3[nH]ccc23)c(-c2cccc(NC(=O)Nc3ccc(OCc4ccccc4)cc3)c2)n1`, for which the inhibition stood at 8.39%.

`Cc1cccc(Nc2ncc(-c3ccccc3)o2)c1`: the inhibition came to 2.26%.

For `Nc1nc(-c2ccc(F)cc2)c(-c2ccc3ncccc3n2)s1`, the inhibition was 5.56%.

`FC(F)(F)c1cccc(-c2nn3ncccc3c2-c2ccnc(Nc3ccc4c(c3)OCCO4)n2)c1`: the inhibition was 40%.

Consider `CNC(=O)c1cncc(/C=C/c2ccccc2Cl)c1`, for which the inhibition was determined as 2.42%.

For `O=C(O[C@H]1CN[C@H](C#Cc2cc3ncnc(Nc4ccc(Cc5ccccc5)cc4)c3s2)C1)N1CCOCC1`, the inhibition amounted to 2.01%.

For `COc1ccc(-c2nn3ncccc3c2-c2ccnc(Nc3ccc4c(c3)OCCO4)n2)cc1`, the inhibition was determined as 12.9%.

On to `CCNC(=O)O[C@H]1CN[C@H](C#Cc2cc3ncnc(Nc4ccc(OCc5cccc(F)c5)c(Cl)c4)c3s2)C1`, for which the inhibition came to 7.09%.

On to `COc1ccc(-c2oc3ncnc(N)c3c2-c2ccc(NC(=O)Nc3cc(C(F)(F)F)ccc3F)cc2)cc1`, for which the inhibition was 66.5%.

On to `CCn1c(-c2nonc2N)nc2cnc(Oc3cccc(NC(=O)c4ccc(N(C)C)cc4)c3)cc21`, for which the inhibition came to 0.04%.

Consider `CCn1c(-c2nonc2N)nc2c(C#CC(C)(C)O)nc(OC[C@H](N)c3ccccc3)cc21`, for which the inhibition amounted to 3.59%.

Consider `Fc1ccc(-c2nn3ncccc3c2-c2ccnc(Nc3ccc4c(c3)OCCO4)n2)cc1`, for which the inhibition turned out to be 31.5%.

In the case of `COc1cccc(-c2c[nH]c3c(N/N=C/c4ccncc4)ncnc23)c1`, the inhibition was 15.7%.

With `O=C(Nc1n[nH]c2cc(-c3ccc(F)cc3)ccc12)C1CC1`, the inhibition amounted to 2.68%.

As to `Clc1ccc(-c2nn3ncccc3c2-c2ccnc(Nc3ccccc3)n2)cc1`, the inhibition was 6.33%.

For `c1ccc(COc2ccc(Nc3ncnc4ccc(-c5ccco5)cc34)cc2)cc1`, the inhibition turned out to be 12.7%.

Turning to `N#Cc1c(NC(=O)c2ccc(F)cc2)sc2c1CCCC2`, the inhibition was found to be 0.78%.

With `COc1cc(/C=N/Nc2ncnc3[nH]ncc23)ccc1O`, the inhibition was 9.92%.

In the case of `Nc1nc(-c2cccc(Cl)c2)c(-c2ccc3ncccc3n2)s1`, the inhibition is 7.21%.

With `COc1cc2ncn(-c3cc(OCc4ccccc4C(F)(F)F)c(C(=O)N(C)C)s3)c2cc1OC`, the inhibition is 2.36%.

As to `COC(=O)Nc1nc2ccc(S(=O)(=O)c3ccc(NC(=O)Nc4cc(C(F)(F)F)ccc4F)cc3)cc2[nH]1`, the inhibition amounted to 4.05%.

As for `COc1ccc(-c2cc3c(N)ncnc3o2)cc1`, the inhibition came to 2.01%.

With `COc1cc(N2CCN(C(C)C)CC2)ccc1Nc1nc(Nc2ccc(F)cc2C(N)=O)c2cc[nH]c2n1`, the inhibition is 8.43%.

For `CC1=C(C(=O)Nc2cc(Cl)c3[nH]ncc3c2)C(c2ccc(C(F)(F)F)cc2)CC(=O)N1` (stereo unspecified), the inhibition came out at 0.92%.

Turning to `CC(=O)NCc1cccc(C#Cc2cncnc2Nc2ccc(OCc3cccc(F)c3)c(Cl)c2)c1`, the inhibition amounted to 2.93%.

Consider `CCn1c(-c2nonc2N)nc2c(C#CC(C)(C)O)ncc(OC3CCNCC3)c21`, for which the inhibition turned out to be 2.19%.

In the case of `NS(=O)(=O)c1ccc(Nc2ncc(-c3ccccc3)o2)cc1`, the inhibition came to 5.27%.

Take `CCCN(CCS(C)(=O)=O)Cc1ccc(-c2ccc3ncnc(Nc4ccc(OCc5cccc(F)c5)c(Cl)c4)c3c2)o1`: the inhibition came out at 7.18%.

Regarding `CN1CCC(n2cnc(-c3ccc(F)cc3)c2-c2ccnc(Nc3ccccc3)n2)CC1`, the inhibition is 6.83%.

On to `COc1ccc(CNC(=O)c2ccc(-c3cc(-c4nnc(C)o4)ccc3C)cc2)cc1`, for which the inhibition came to 3.49%.

For `COc1cc(Nc2nccc(Nc3ccc4c(C)n[nH]c4c3)n2)cc(OC)c1OC`, the inhibition amounted to 14.4%.

Turning to `CN1CCC(n2cnc(-c3ccc(F)cc3)c2-c2ccnc(N)n2)CC1`, the inhibition amounted to 6.73%.

As to `COc1ccc2c(-c3ccnc(Nc4cccc(OC(F)(F)F)c4)n3)cnn2n1`, the inhibition was 2.89%.

The target of another test is Hepatocyte growth factor receptor (Homo sapiens) (UniProt P08581). The following applies: at 0.1 µM.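 Further: reported values are means of MET inhibition.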
Hepatocyte growth factor receptor (Homo sapiens), sequence (P08581 whole entry): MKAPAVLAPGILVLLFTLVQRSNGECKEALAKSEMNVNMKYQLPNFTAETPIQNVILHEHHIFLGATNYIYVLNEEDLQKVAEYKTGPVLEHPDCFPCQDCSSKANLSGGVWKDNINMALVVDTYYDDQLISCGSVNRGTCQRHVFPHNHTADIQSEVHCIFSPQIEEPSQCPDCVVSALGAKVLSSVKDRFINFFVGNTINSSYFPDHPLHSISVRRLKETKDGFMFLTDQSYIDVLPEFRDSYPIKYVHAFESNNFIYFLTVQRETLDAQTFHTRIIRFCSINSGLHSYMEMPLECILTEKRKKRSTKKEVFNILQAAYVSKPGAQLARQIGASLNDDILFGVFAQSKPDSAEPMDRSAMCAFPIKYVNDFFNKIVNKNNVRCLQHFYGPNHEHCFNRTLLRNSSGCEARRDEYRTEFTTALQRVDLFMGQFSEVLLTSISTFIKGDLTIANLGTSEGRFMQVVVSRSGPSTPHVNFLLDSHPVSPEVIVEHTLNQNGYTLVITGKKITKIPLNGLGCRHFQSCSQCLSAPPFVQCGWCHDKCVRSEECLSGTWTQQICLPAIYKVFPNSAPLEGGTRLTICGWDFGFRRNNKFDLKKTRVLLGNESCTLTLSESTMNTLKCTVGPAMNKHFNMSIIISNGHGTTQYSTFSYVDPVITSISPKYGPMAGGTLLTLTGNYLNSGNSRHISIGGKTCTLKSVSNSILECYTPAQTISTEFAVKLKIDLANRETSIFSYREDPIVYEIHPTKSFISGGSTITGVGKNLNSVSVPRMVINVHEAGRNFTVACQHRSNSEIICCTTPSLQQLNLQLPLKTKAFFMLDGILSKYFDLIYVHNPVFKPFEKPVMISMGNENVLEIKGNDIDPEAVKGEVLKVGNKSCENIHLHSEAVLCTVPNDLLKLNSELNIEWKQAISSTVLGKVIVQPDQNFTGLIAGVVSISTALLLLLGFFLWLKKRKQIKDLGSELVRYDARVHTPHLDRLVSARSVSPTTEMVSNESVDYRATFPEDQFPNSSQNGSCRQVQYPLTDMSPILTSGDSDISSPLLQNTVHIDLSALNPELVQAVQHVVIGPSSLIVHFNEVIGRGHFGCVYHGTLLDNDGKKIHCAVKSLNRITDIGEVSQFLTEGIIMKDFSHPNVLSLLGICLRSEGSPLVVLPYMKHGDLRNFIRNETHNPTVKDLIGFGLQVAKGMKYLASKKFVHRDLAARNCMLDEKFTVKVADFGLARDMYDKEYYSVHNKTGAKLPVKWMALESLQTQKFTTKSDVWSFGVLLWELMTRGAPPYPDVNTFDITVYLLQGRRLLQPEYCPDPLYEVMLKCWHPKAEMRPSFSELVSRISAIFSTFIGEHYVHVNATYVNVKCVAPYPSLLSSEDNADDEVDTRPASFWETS
On to `CCn1cc(-c2ccnc3[nH]ccc23)c(-c2cccc(NC(=O)Nc3ccc(OCc4ccccc4)cc3)c2)n1`, for which the inhibition is 9.54%.

On to `Cc1cccc(Nc2ncc(-c3ccccc3)o2)c1`, for which the inhibition was determined as 3.88%.

Regarding `Nc1nc(-c2ccc(F)cc2)c(-c2ccc3ncccc3n2)s1`, the inhibition is 4.07%.

As to `FC(F)(F)c1cccc(-c2nn3ncccc3c2-c2ccnc(Nc3ccc4c(c3)OCCO4)n2)c1`, the inhibition was 7.83%.

Turning to `CNC(=O)c1cncc(/C=C/c2ccccc2Cl)c1`, the inhibition was determined as 3.72%.

With `O=C(O[C@H]1CN[C@H](C#Cc2cc3ncnc(Nc4ccc(Cc5ccccc5)cc4)c3s2)C1)N1CCOCC1`, the inhibition is -1.3%.

With `COc1ccc(-c2nn3ncccc3c2-c2ccnc(Nc3ccc4c(c3)OCCO4)n2)cc1`, the inhibition is -1.3%.

Take `CCNC(=O)O[C@H]1CN[C@H](C#Cc2cc3ncnc(Nc4ccc(OCc5cccc(F)c5)c(Cl)c4)c3s2)C1`: the inhibition was 3.78%.

`COc1ccc(-c2oc3ncnc(N)c3c2-c2ccc(NC(=O)Nc3cc(C(F)(F)F)ccc3F)cc2)cc1`: the inhibition was 9.34%.

For the molecule `CCn1c(-c2nonc2N)nc2cnc(Oc3cccc(NC(=O)c4ccc(N(C)C)cc4)c3)cc21`, the inhibition is -1.57%.

Regarding `CCn1c(-c2nonc2N)nc2c(C#CC(C)(C)O)nc(OC[C@H](N)c3ccccc3)cc21`, the inhibition stood at 6.32%.

In the case of `Fc1ccc(-c2nn3ncccc3c2-c2ccnc(Nc3ccc4c(c3)OCCO4)n2)cc1`, the inhibition worked out at 4.89%.

With `COc1cccc(-c2c[nH]c3c(N/N=C/c4ccncc4)ncnc23)c1`, the inhibition is 4.89%.

In the case of `O=C(Nc1n[nH]c2cc(-c3ccc(F)cc3)ccc12)C1CC1`, the inhibition is 1.03%.

In the case of `Clc1ccc(-c2nn3ncccc3c2-c2ccnc(Nc3ccccc3)n2)cc1`, the inhibition stood at 4.95%.

With `c1ccc(COc2ccc(Nc3ncnc4ccc(-c5ccco5)cc34)cc2)cc1`, the inhibition came to 7.46%.

Regarding `N#Cc1c(NC(=O)c2ccc(F)cc2)sc2c1CCCC2`, the inhibition is 1%.

Take `COc1cc(/C=N/Nc2ncnc3[nH]ncc23)ccc1O`: the inhibition is 1.87%.

For `Nc1nc(-c2cccc(Cl)c2)c(-c2ccc3ncccc3n2)s1`, the inhibition came to 6.65%.

Regarding `COc1cc2ncn(-c3cc(OCc4ccccc4C(F)(F)F)c(C(=O)N(C)C)s3)c2cc1OC`, the inhibition came out at 1.4%.

Regarding `COC(=O)Nc1nc2ccc(S(=O)(=O)c3ccc(NC(=O)Nc4cc(C(F)(F)F)ccc4F)cc3)cc2[nH]1`, the inhibition is -2.38%.

For `COc1ccc(-c2cc3c(N)ncnc3o2)cc1`, the inhibition is -2.37%.

On to `COc1cc(N2CCN(C(C)C)CC2)ccc1Nc1nc(Nc2ccc(F)cc2C(N)=O)c2cc[nH]c2n1`, for which the inhibition was determined as 7.18%.

On to `CC1=C(C(=O)Nc2cc(Cl)c3[nH]ncc3c2)C(c2ccc(C(F)(F)F)cc2)CC(=O)N1` (stereo unspecified), for which the inhibition came out at 0.14%.

Turning to `CC(=O)NCc1cccc(C#Cc2cncnc2Nc2ccc(OCc3cccc(F)c3)c(Cl)c2)c1`, the inhibition was 4.9%.

In the case of `CCn1c(-c2nonc2N)nc2c(C#CC(C)(C)O)ncc(OC3CCNCC3)c21`, the inhibition is 5.39%.

`NS(=O)(=O)c1ccc(Nc2ncc(-c3ccccc3)o2)cc1`: the inhibition was found to be 1.7%.

Regarding `CCCN(CCS(C)(=O)=O)Cc1ccc(-c2ccc3ncnc(Nc4ccc(OCc5cccc(F)c5)c(Cl)c4)c3c2)o1`, the inhibition amounted to 2.91%.

On to `CN1CCC(n2cnc(-c3ccc(F)cc3)c2-c2ccnc(Nc3ccccc3)n2)CC1`, for which the inhibition was -0.26%.

Take `COc1ccc(CNC(=O)c2ccc(-c3cc(-c4nnc(C)o4)ccc3C)cc2)cc1`: the inhibition came out at 11.8%.

For `COc1cc(Nc2nccc(Nc3ccc4c(C)n[nH]c4c3)n2)cc(OC)c1OC`, the inhibition came out at 1.57%.

Consider `CN1CCC(n2cnc(-c3ccc(F)cc3)c2-c2ccnc(N)n2)CC1`, for which the inhibition is 2.36%.

Take `COc1ccc2c(-c3ccnc(Nc4cccc(OC(F)(F)F)c4)n3)cnn2n1`: the inhibition was 4.94%.
